Z-score and composite z-score data for 13 compounds are collected here from PubChem BioAssay.

Assay [1] in a line: HepG2 liver cancer cell viability effects, profiling panel, resazurin fluorescence, 24 h, PK04 Diversity Set (AID 1172). Note: test concentration not given here. Conditions: higher = more signal. On the technique in general: Alamar Blue is a resazurin reagent that responds to reducing activity.
Assay [2] is described as follows: basal S. cerevisiae growth modulation, no modifier, primary screen, OD600, strain BY4716, 24 h, basal condition (AID 1173). Conditions: OD600, 24 h, higher = more signal, called active from +8 up or from −8 down.
A short description of assay [3]: MM1S myeloma cell viability, profiling panel, resazurin fluorescence, basal, 24 h, PK04 Diversity Set (AID 1174).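 Note: MM1S multiple myeloma cell line; test concentration not given here.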 The conditions noted are these: higher = more signal, called active from +8 up or from −8 down.
The target in assay [4] is Dihydroorotate dehydrogenase (quinone), mitochondrial (Plasmodium falciparum (isolate 3D7)) (UniProt Q08210). The experiment in a line: PfDHODH enzyme inhibitors, primary screen, biochemical, C-terminal His tag, absorbance 600 nm (AID 1175).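 Note: recombinant parasite enzyme with a five histidine tag at its C terminus; test concentration not given here.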 The conditions noted are these: DCIP absorbance 600 nm, higher = more signal, called active from +8 up or from −8 down.
A short description of assay [5]: P. aeruginosa biofilm formation inhibitors, primary screen, strain PAO1, LB-PBS medium, absorbance 600 nm (AID 1176). Note: test concentration not given here. Conditions: P. aeruginosa PAO1 growth/biofilm, A600, 12 h; higher = more signal.
Assay [6] can be described thus: S. cerevisiae RM11-1a growth modifiers, primary screen, strain RM11-1a, OD600, basal, 24 h (AID 1177).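 Note: cultures grown under basal conditions with no added stressor; test concentration not given here.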 The conditions noted are these: OD600, 24 h, higher = more signal, called active from +8 up or from −8 down.
Assay [7] can be described thus: E. coli acrAB mutant growth effects, primary screen, E. coli filamentation inducers, strain DRC39, OD650, 24 h (AID 1178).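 Note: growth measured as culture turbidity by optical density at 650 nm; test concentration not given here.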 Conditions: higher = more signal, called active from +8 up or from −8 down.
Assay [8] is described as follows: E. coli acrAB mutant growth effects, primary screen, E. coli filamentation inducers, strain DRC39, OD650, 48 h (AID 1179).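 Note: screen aims at cell division blockers that make cells filament.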 The conditions noted are these: E. coli DRC39 delta-acrAB growth, higher = more signal, called active from +8 up or from −8 down.
Assay [9] is described as follows: RPMI8226 myeloma cell viability, profiling panel, resazurin fluorescence, basal, 24 h, PK04 Diversity Set (AID 1180).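 Note: RPMI8826 multiple myeloma cell line at 5000 cells per well; test concentration not given here.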 The conditions noted are these: higher = more signal.
In assay [10] the target is E3 ubiquitin-protein ligase XIAP (Homo sapiens) (UniProt P98170). The assay is described as follows: XIAP binders, primary screen, biophysical, small-molecule microarray, fluorescence 635 nm (AID 1181).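 Note: score merges 667 nm emission and signal to noise over triplicate slides.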 Conditions: small-molecule microarray binding, higher = more signal.

The source made the active and inactive calls. Unless noted, the rule behind the calls is not given here.

Dihydroorotate dehydrogenase (quinone), mitochondrial (Plasmodium falciparum (isolate 3D7)), sequence (Q08210 whole entry, looked up): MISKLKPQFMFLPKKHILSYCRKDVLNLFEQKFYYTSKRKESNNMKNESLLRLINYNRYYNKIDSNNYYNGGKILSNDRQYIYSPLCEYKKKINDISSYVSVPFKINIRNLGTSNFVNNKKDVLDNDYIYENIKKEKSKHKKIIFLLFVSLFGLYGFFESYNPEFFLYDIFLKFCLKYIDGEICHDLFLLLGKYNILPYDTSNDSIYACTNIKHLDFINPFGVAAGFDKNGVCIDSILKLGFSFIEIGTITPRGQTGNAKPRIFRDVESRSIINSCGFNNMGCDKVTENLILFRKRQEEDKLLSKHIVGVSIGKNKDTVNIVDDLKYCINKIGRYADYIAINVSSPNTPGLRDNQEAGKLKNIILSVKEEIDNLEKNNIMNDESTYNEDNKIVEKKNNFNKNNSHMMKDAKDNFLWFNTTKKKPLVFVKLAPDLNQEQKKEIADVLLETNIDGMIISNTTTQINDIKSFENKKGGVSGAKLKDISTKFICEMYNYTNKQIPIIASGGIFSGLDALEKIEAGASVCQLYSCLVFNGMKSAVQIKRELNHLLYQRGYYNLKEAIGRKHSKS
E3 ubiquitin-protein ligase XIAP (Homo sapiens), sequence (P98170 whole entry, looked up): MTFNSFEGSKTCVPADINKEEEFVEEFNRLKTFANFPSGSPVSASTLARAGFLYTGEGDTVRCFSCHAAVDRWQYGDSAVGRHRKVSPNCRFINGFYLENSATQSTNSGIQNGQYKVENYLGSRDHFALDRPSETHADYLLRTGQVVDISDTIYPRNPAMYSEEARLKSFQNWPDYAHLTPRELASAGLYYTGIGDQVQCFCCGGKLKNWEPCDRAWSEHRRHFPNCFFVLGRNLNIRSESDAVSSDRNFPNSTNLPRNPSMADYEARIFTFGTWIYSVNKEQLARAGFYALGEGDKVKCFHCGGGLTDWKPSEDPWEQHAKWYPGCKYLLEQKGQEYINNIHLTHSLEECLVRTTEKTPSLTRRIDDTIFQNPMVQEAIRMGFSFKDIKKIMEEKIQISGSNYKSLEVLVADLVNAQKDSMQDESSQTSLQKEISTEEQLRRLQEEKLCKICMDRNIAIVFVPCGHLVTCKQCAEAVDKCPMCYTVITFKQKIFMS

Consider `C[C@@H]1ON(c2cccc(C(=O)OC(C)(C)C)c2)[C@H](c2ccc(Br)cc2)[C@H]1C(=O)N1C(=O)OC[C@H]1Cc1ccccc1`, for which the z-score was 0.0192 in assay [1]; 0.724 (inactive) in assay [2]; 0.433 (inactive) in assay [3]; -0.295 (inactive) in [5]; 0.872 (inactive) in assay [6]; -0.741 (inactive) in assay [7]. Further, the z-score in assay [8] is -0.472 (inactive); in assay [9], 1.25. Further, the composite z-score in [4] was 1.17 (inactive); in [10] it was 0.127.
For the compound `Cc1ccc(S[C@]2(C(=O)NCC(F)(F)F)CC(=O)N(C(C)C)[C@@H]2c2ccc(CO)cc2I)cc1`, the z-score was -0.185 in assay [1]; -1.52 (inactive) in assay [2]; -0.881 (inactive) in [3]; 0.786 (inactive) in assay [5]; 0.701 (inactive) in [6]; 0.0212 (inactive) in [7]. The values for the z-score in [8] and in [9] were -0.105 (inactive) and -2.05, respectively. The composite z-score in assay [4] is 0.436 (inactive); in assay [10], -0.0013.
In the case of `CC(C)C[C@@H]1NC(=O)[C@@H]2C[C@H](C(=O)NCCCCCN)[C@H](c3cccc(OCCO)c3)N2C1=O`, the z-score in [1] is -0.573; in assay [2], -1.22 (inactive); in assay [3], 0.522 (inactive); in assay [5], 0.792 (inactive); in [6], -2.75 (inactive); in [7], 1.06 (inactive). Also, the z-score in [8] was 1.75 (inactive); in assay [9], 0.465. The composite z-score in assay [4] is -1.78 (inactive); in [10], 0.0337.
Consider `CCOC1=C2C(CN(S(=O)(=O)c3ccc(C)cc3)C2c2ccc(C)cc2)C2C(=O)N(c3ccccc3)C(=O)C2C1` (stereo not given), for which the z-score is -0.635 in [1]; 0.941 (inactive) in assay [2]; -0.193 (inactive) in assay [3]; -0.2 (inactive) in assay [5]; 0.413 (inactive) in [6]; -0.392 (inactive) in assay [7]. Also, the z-score in [8] is 0.758 (inactive); in [9], 0.366. Moreover, the values for the composite z-score in assay [4] and in assay [10] were -1.12 (inactive) and -0.0773, respectively.
For `CCOC(=O)C[C@H]1[C@H](OC(=O)c2cc3ccccc3oc2=O)[C@@H](NC(=O)Cc2ccc(OC)cc2)c2cc(OCCCO)ccc2N1C(=O)c1ccccc1`, the z-score is -1.1 in [1]; -2.06 (inactive) in assay [2]; -0.218 (inactive) in [3]; -0.329 (inactive) in assay [5]; 0.0296 (inactive) in [6]; -0.682 (inactive) in [7]. Moreover, the z-score was -0.784 (inactive) in assay [8] and -1.22 in [9]. Further, the results for the composite z-score in assay [4] and in [10] were -2.42 (inactive) and 0.0997, respectively.
In the case of `O=C(c1ccccc1)N1Cc2ccccc2[C@@H]2OC(c3ccc(OCCCO)cc3)=N[C@]2(Cc2ccccc2)C1=O`, the z-score in assay [1] is -0.448; in assay [2], -0.485 (inactive); in assay [3] it was -1.79 (inactive); in [5] it was 2.05 (inactive); in [6], 0.843 (inactive); in assay [7], -0.273 (inactive). Further, the z-score was -0.749 (inactive) in assay [8] and -2.49 in [9]. Further, the composite z-score was 0.369 (inactive) in assay [4] and -0.102 in [10].
Turning to `COc1ccc(C#Cc2ccc3c(c2)[C@]2(C(=O)N3)[C@H](c3ccccc3OCCO)N3[C@H](c4ccccc4)[C@H](c4ccccc4)OC(=O)[C@H]3[C@@H]2C(=O)O)cc1`, the z-score was 1.86 in [1]; 1.75 (inactive) in assay [2]; -3.05 (inactive) in assay [3]; 2.76 (inactive) in assay [5]; 3.13 (inactive) in assay [6]; 1.06 (inactive) in [7]. Further, the z-score in assay [8] was 0.047 (inactive); in [9], -6.75. Further, the results for the composite z-score in assay [4] and in assay [10] were -24.8 (active) and 0.284, respectively.
Consider `O=C1O[C@@H](c2ccccc2)[C@@H](c2ccccc2)N2[C@@H](c3ccc(OCCO)cc3)[C@]3(C(=O)Nc4ccccc43)[C@@H](C(=O)NC[C@H](O)c3ccccc3)[C@H]12`, for which the z-score in assay [1] is 0.665; in assay [2], 1.33 (inactive); in assay [3] it was 0.251 (inactive); in assay [5], 2.44 (inactive); in [6] it was 1.84 (inactive); in assay [7] it was 0.0225 (inactive). Besides, the z-score in assay [8] is -0.348 (inactive); in [9], -0.0509. The composite z-score in assay [4] is -0.854 (inactive); in [10] it was -0.117.
For the compound `O=C1OCCC/C=C\[C@H]2OC34C=CCN(Cn5nnc6ccccc65)C(=O)[C@H]3N(CCO)C(=O)[C@@H]4C12` (stereo not given in full), the z-score in assay [1] was -0.345; in assay [2], -0.0322 (inactive); in assay [3], 0.158 (inactive); in assay [5] it was 0.469 (inactive); in assay [6], 0.821 (inactive); in assay [7] it was 0.254 (inactive). Moreover, the figures for the z-score in assay [8] and in [9] were -0.146 (inactive) and 0.0966, respectively. The figures for the composite z-score in assay [4] and in [10] were 1.16 (inactive) and 0.213, respectively.
For `COc1cc2c(cc1OC)CN(C(=O)[C@@H]1[C@H]3C(=O)O[C@H](c4ccccc4)[C@H](c4ccccc4)N3[C@H](c3ccc(O)cc3)[C@@]13C(=O)Nc1ccc(C#CC4(O)CCCCCC4)cc13)CC2`, the z-score in assay [1] was 0.396; in assay [2], -0.313 (inactive); in [3] it was 0.323 (inactive); in assay [5] it was 0.958 (inactive); in [6], 0.525 (inactive); in assay [7], 0.241 (inactive). Further, the z-score in [8] was 0.475 (inactive); in assay [9] it was 0.777. Moreover, the composite z-score is -0.495 (inactive) in [4] and -0.0559 in [10].
On to `O=C1O[C@H](c2ccccc2)[C@H](c2ccccc2)N2[C@H]1[C@@H](C(=O)O)[C@]1(C(=O)Nc3ccc(C#CCCO)cc31)[C@H]2c1ccc(O)cc1`, for which the z-score in assay [1] was 1.11; in [2], -0.326 (inactive); in [3], 1.5 (inactive); in assay [5] it was 0.0568 (inactive); in assay [6] it was 0.0737 (inactive); in assay [7] it was 0.994 (inactive). Moreover, the z-score in assay [8] was 1.69 (inactive); in assay [9], 1.14. Further, the results for the composite z-score in assay [4] and in assay [10] were 0.158 (inactive) and -0.127, respectively.
Regarding `CCCCCN1CC=CC23O[C@@H]4/C=C\CCCOC(=O)C4[C@H]2C(=O)N(C(CO)C(C)C)[C@@H]3C1=O` (stereo not given in full), the z-score is 1.05 in assay [1]; 0.367 (inactive) in assay [2]; 0.641 (inactive) in assay [3]; -0.124 (inactive) in assay [5]; 0.226 (inactive) in assay [6]; 0.299 (inactive) in assay [7]. The z-score in assay [8] was 0.0539 (inactive); in assay [9], 0.574. The composite z-score in [4] is -2.08 (inactive); in assay [10], 0.177.
Consider `O=C1O[C@@H](c2ccccc2)[C@@H](c2ccccc2)N2[C@@H](c3ccccc3OCCO)[C@]3(C(=O)Nc4ccc(C#CC5=CCCCC5)cc43)[C@@H](C(=O)Nc3nc4ccccc4s3)[C@H]12`, for which the z-score was 0.482 in assay [1]; 1.26 (inactive) in assay [2]; -0.785 (inactive) in assay [3]; 2.84 (inactive) in assay [5]; 1.34 (inactive) in [6]; -0.583 (inactive) in assay [7]. Also, the figures for the z-score in assay [8] and in assay [9] were -1.05 (inactive) and -1.2, respectively. The composite z-score is -1.7 (inactive) in assay [4] and -0.234 in [10].
